Integrin act MD – activators of alpha7 integrin expression for muscular dystrophy. alpha7betagal myoblasts, beta-gal FDG fluorescence, 48 h. 350,000 compounds, 0.064% hits. Potency, µM (titrated, usually from 38.3 µM), for inactives: at the highest dose activation, most hits filed as activators. AID 624291;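 further: potency means the concentration at half of the fitted maximal effect; 100% = response of the positive control SU9516; nearly all actives have a fitted effect of over 60% in size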
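alpha7betagal+/- myoblasts (passage 13, 250/well) treated 48 h at 37C with compounds at 1:260 dilution of DMSO stock. Lysed, then beta-galactosidase activity read as FDG fluorescence (ex 480/em 540) after 30 min, with pre-read for autofluorescence.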
DRD3 antagonist – blocks the human D3 dopamine receptor; P35462; D3R cells, DiscoveRx beta-arrestin luminescence, antagonist mode; active compounds read low; max response, negative = inhibition, %; 360,000 compounds, 2.5% hits; in the data active means max response below about -50%; inconclusive means no clear call, values can overlap the other calls; further: on the % scale 0 is the no-effect control and ±100 the full control effect
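Cells plated overnight at 1500 cells/well, then exposed to library compounds with dopamine controls for 90 minutes at 37 degrees C. DiscoveRx reagent added for 30–60 minutes at room temperature; luminescence read, quantitative HTS format.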
MBNL1-CUG inh – inhibitors of human MBNL1 binding to CUG repeat RNA. TR-FRET MBNL1-His/biotin-(CUG)12 binding, 665/545 ratio. Potency, µM (titrated, usually from 57.5 µM), inactives show at the top dose activity change, negative = inhibition, usual class: inhibitors. 280,000 compounds, 0.036% hits; active means well fitted inhibition curve with a large enough effect in the signal ratio, with a control signal flat, not every such curve was filed as active; inconclusive means small, poorly fitted or top-dose-only effect, or effect the other way, or a change in a side signal; inactive means no such curve, though single readings can be large or run the other way; the % refers to the signal ratio; further: potency means the concentration at half of the fitted maximal effect; on the % scale 0 is the no-effect control and ±100 the full control effect
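Inhibition of protein-RNA binding appears as loss of TR-FRET between terbium anti-His antibody on MBNL1-His and streptavidin-XL665 on biotin-(CUG)12. Activity is normalized to buffer-only and uninhibited-complex controls.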
DRD3 agonist – activates the human D3 dopamine receptor; D3R DiscoveRx beta-arrestin cells, luminescence, 90 min; max activation, %; 410,000 compounds, 0.58% hits; AID 652048; in the data active means max activation above about 30%; further: 0% is about no effect
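Agonist mode: compounds and dopamine controls were applied to plated cells for 90 min at 37 degrees C after an overnight attachment at 1500 cells/well. Luminescent read-out followed 30 - 60 minutes at room temperature with DiscoveRx detection reagent.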
CBFb-RUNX1 inh – CBF-beta/RUNX1 interaction disruption. Potency, µM (series often up to 59.8 µM), inactives show at the highest dose activity, negative = inhibition, most hits filed as inhibitors. AlphaScreen CBFb-His/RUNX1-biotin binding, biochemical. 230,000 tested, under 10 active. Q01196+Q13951; further: % of control where 0% means no effect
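AlphaScreen binding: CBFb-His and RUNX1-biotin (30 nM each) preincubated 20 min, compound added for 15 min, then nickel and streptavidin beads for 90 min, all at room temperature. Disruption of the interaction by any mechanism counts as activity.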
PTHR1 agonist – activates the human parathyroid hormone receptor PTHR1. Q03431. HEK293 GP2 PTHR1 cells, GloSensor cAMP luminescence, 1 h. Potency, µM (titrated, usually from 115 µM), inactives show top-dose activation, actives largely listed as activators. 410,000 compounds, 0.075% hits. AID 743266; further: potency means the concentration at half of the fitted maximal effect; nearly all actives have a fitted effect of over 55% in size
Target sequence (Q03431 whole entry, looked up): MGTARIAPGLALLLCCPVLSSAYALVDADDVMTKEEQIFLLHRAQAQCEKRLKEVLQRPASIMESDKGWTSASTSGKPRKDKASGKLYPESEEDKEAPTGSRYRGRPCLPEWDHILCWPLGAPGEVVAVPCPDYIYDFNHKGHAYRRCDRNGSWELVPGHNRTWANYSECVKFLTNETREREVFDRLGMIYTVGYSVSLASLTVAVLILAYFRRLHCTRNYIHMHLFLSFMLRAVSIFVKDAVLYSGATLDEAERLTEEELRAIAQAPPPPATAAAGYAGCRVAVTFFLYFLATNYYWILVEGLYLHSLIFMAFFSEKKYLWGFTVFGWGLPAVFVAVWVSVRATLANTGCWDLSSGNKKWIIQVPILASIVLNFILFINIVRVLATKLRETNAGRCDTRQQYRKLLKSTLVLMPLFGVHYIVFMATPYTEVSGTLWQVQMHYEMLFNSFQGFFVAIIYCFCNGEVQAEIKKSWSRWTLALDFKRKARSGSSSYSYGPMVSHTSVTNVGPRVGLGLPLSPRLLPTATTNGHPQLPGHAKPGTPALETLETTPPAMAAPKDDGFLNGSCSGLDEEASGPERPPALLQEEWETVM
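HEK-293-derived GP2 cells expressing PTHR1 and a GloSensor cAMP reporter, 3,000/well, plated overnight, given luciferin plus IBMX (each 0.5 mM as added) for 1 h at 37 °C, then compound for 1 h at 37 °C. Luminescence was read after 15 min at room temperature.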
The depositor's hits bear a star; i = inactive; ? = inconclusive; . = no result given; ! = not confirmed by another sample; [ ] = remark or other dose. This is a sample that favours compounds with a hit; in the whole collection about 2.8% have one here. Unless noted, the call rests on the fitted dose curve; in most records, active means well fitted curve in the direction sought with a large enough effect; inconclusive means small, poorly fitted or top-dose-only effect, or another doubt; inactive means no such curve, though single readings can be large; an effect the other way counts as inactive or inconclusive.

SMILES	Integrin act MD	DRD3 antagonist	MBNL1-CUG inh	DRD3 agonist	CBFb-RUNX1 inh	PTHR1 agonist
CCOc1ccc(NC(=O)CN(C)C(=O)c2ccc(N3CCCC3)c([N+](=O)[O-])c2)cc1OCC	-3%	-60*	.	-6	.	i
CS(=O)(=O)c1nc(-c2ccccc2)cc(-c2ccccc2)c1C#N	-61%	-66*	11%	3	-5%	-3%[57.5 µM]
CN(C)CC#CCC(O)(c1ccccc1)C1CCCCC1 (stereo not drawn)	24%	-55*	-2%	-13	.	-19%
Oc1c(Br)cc(/C=N/Nc2ccc(Cl)nn2)cc1Br	-8%	-18	?	4	.	i
CCOC(=O)c1c(/N=C/c2cccc([N+](=O)[O-])c2O)sc(C)c1C	0%	-102*	?	-12	3%	i
CCOc1ccc(NC(=O)C2CCC(CNS(=O)(=O)c3ccc(Br)s3)CC2)cc1 (stereo not drawn)	.	.	.	-4	.	-22%
Cc1ccc(C(=O)N[C@@H](C)CN2C3=NC[C@H](C(C)C)N3C[C@H]2Cc2ccc(O)cc2)cc1Br	-31%	-18	-22%	-41	5%	3%
Cc1cccc(CN2CCN(C(=O)CN(C)C(C)C(=O)Nc3ccc(C(N)=O)cc3)CC2)c1 (stereo not drawn)	-9%	-14	.	-3	.	i
CCOC(=O)N1CCC(=C2c3ccc(Cl)cc3CCc3cccnc32)CC1	.	126	17%	52*!	-4%	i
CC(=O)c1ccc(NC(=O)CN2CCC(C(=O)c3ccc4c(c3)OCCO4)CC2)cc1	-42%	-6	-7%	-2	.	i
COc1ccc(NC(=O)CSCC(=O)N(C)Cc2ccc3c(c2)OCCO3)cc1	3%	0	.	1	.	-11%
COc1cc(OC)cc(-c2c(-c3cccs3)c3cc(-c4ccn[nH]4)ccc3n2C)c1	21%	32	.	37*	.	-14%
Oc1c(Br)cc(Br)cc1C=NCc1ccccc1	-15%	-57*	7%	-28	8%	-8%
Clc1ccc(N2CCN(Cc3ccco3)CC2)cc1	26%	?	-8%	-9	.	0%
COc1ccc(Cl)cc1-c1cc(C(=O)NCc2cccc(Cl)c2)[nH]n1	.	-71*	.	-13	.	-13%
COC(=O)c1c(-c2ccc(Cl)cc2)noc1N1CCN(c2cccc(OC)c2)CC1	.	.	.	82*	.	-31%
Cc1ccc(OCC(O)Cn2c(N)nc3c2c(=O)n(C)c(=O)n3C)cc1 (stereo not drawn)	14%	3	-5%	53*	5%	-31%
COc1ccccc1C1CCN(Cc2ccccc2Cl)CC1	-37%	-75*	-6%	-42	.	i
Cc1cccc(NC(=S)N2CCC(NC(=O)c3ccco3)CC2)c1	-8%	1	-1%	13	.	-11%
O=C(Nc1ccc(OCc2ccccc2)cc1)Nc1nnc([C@@H]2C[C@H](O)[C@@H](CO)O2)s1	.	7	.	2	.	-41%
O=C(NCc1ccncc1)/C(=N/O)c1ccccc1	17%	-53*	4%	9	-3%	-14%[57.5 µM]
O=C1C(Cc2ccccc2)Nc2ncnc(N3CCCCC3)c2N1Cc1ccc(Cl)cc1 (stereo not drawn)	10%	-65*	.	-45	.	-70%
Oc1c(CN2CCCCC2)cc(COCc2ccccc2)c2cccnc12	-52%	-125*	13%	-9	-8%	?
COC(=O)c1ccc(Cl)cc1NC(=O)N1CC=C(c2c[nH]c3ccccc23)CC1	.	.	.	3	.	i
CC1CCCN(CCCCOc2cccc(Br)c2)C1 (stereo not drawn)	-27%	-83*	.	-9	-7%	-19%
SMILES	Integrin act MD	DRD3 antagonist	MBNL1-CUG inh	DRD3 agonist	CBFb-RUNX1 inh	PTHR1 agonist
C[n+]1c2cc(N)ccc2cc2ccc(N)cc21 (tested in a mixture with another compound)	.	.	.	13	.	.
OC(CSc1ccccc1Cl)CN1CCN(c2ccc(F)cc2)CC1 (stereo not drawn)	26%[7.66 µM]	-81*	0%	-28	0%	18%[57.5 µM]
CC(C)CCNC(=O)C(CC(C)C)NC(=O)C1OC1C(=O)O (stereo not drawn)	.	.	.	.	7%	.
Cc1ccc2ccc(C3C(=O)c4ccccc4C3=O)nc2c1	20%	-64*	.	-14	.	-11%[57.5 µM]
O=C(CCC1COc2ccccc2O1)Nc1cccnc1 (stereo not drawn)	0%	25	-1%	33*	5%	-3%[57.5 µM]
Cc1c(NC(=O)C(C)OC(=O)CCc2c[nH]c3ccccc23)c(=O)n(-c2ccccc2)n1C (stereo not drawn)	-15%	-3	.	-7	.	-12%
CCN1CCN(c2ncnc3c2c(-c2ccccc2)cn3-c2ccc(F)cc2)CC1	-9%	-55*	0%	-21	3%	i
COc1ccc(CC2(CO)CCN(Cc3cc4ccccc4o3)CC2)cc1	-41%	-56*	-4%	25	-6%	-26%
CCc1nc(SCC(=O)c2ccccc2)c2c(=O)n(C)c(=O)n(C)c2n1	-4%	23	0%	8	8%	-15%
CC(=O)c1ccc(OC2(C)CCN(Cc3ccccc3OC(F)F)C2)cc1 (stereo not drawn)	.	?	.	-14	.	-26%
O=C(CSc1nncn1-c1ccccc1F)NC1CC1	4%	-10	.	0	.	-3%
COC(=O)CSc1nc(N2CCOCC2)c2c(c1C#N)CC(C)(C)N(C)C2	-6%	-53*	3%	3	3%	-4%[57.5 µM]
COc1ccc(C(CNc2ncnc3sc(C)c(C)c23)N(C)C)cc1 (stereo not drawn)	-21%	-71*	-7%	-14	.	-8%
CCc1ccccc1OCCCCN1CCCC1	-46%	?	-2%	0	12%	-11%[57.5 µM]
Cc1ccc(NS(=O)(=O)c2ccc(C(=O)NC3CCN(Cc4ccccc4)CC3)cc2)cc1	-51%	-68*	.	-4	.	i
CCOc1ccccc1NC(=O)COC(=O)c1c(CC)noc1C	-10%	-17	.	-15	.	i
O=C(NCCN1CCC(n2c(=O)[nH]c3ccccc32)CC1)N1c2ccccc2Sc2ccccc21	.	-111*	.	-13	.	-2%
N#Cc1ccc(COC(=O)C2CCC(=O)N2)cc1 (stereo not drawn)	?	-52*	-13%	-10	2%	i
S=C1NCCc2ccccc2C1c1ccccc1Cl (stereo not drawn)	-6%	-64*	-10%	-3	-10%	i
CCCNC(=O)c1cc(C2CCCCN2S(=O)(=O)c2ccccc2)on1 (stereo not drawn)	.	-24	.	-13	.	-10%
